Laboratory results published in the supplement of paper PMC10849652.
The full data set covers some 7,900 targets. This sample favours those with a hit. About 0.6% of all pairs of compound and target were hits.

Legend:
Experiment in all cases: log2 fold change, soluble protein after heating vs DMSO (PISA); higher = thermal stabilisation; K562 cells, 10 uM, 30 min; active = over 0.2 and 3.5 SD of the protein, either way, in both replicates (recomputed)
bafetinib = compound: Cc1ccc(NC(=O)c2ccc(CN3CC[C@H](N(C)C)C3)c(C(F)(F)F)c2)cc1Nc1nccc(-c2cncnc2)n1 [bafetinib]
Outline: (§1)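 K562 cells at 2×10^6 cells/mL were treated for 30 min with 10 μM compound, and aliquots were heated for 3 min over 48°C-58°C before pooling. Extraction used PBS with 0.5% NP-40 at 4°C, and soluble protein was the supernatant after 21,000xg for 90 min, measured by TMTpro 16plex LC-MS/MS with channel sums equalised. Thermal stability values, relative to control samples and from duplicates, are log2 fold changes.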

[1] = compound: Cc1cccc(CC(=O)N2CCc3c2ccc(-c2cn(C)c4ncnc(N)c24)c3F)n1
Outline: as §1

nilotinib = compound: Cc1cn(-c2cc(NC(=O)c3ccc(C)c(Nc4nccc(-c5cccnc5)n4)c3)cc(C(F)(F)F)c2)cn1 [nilotinib]
Outline: as §1

[2] = compound: Cc1nc(Nc2n[nH]c3c2CN(C(=O)N[C@H](CN(C)C)c2ccccc2)C3(C)C)c2sccc2n1
Outline: as §1

dasatinib = compound: Cc1nc(Nc2ncc(C(=O)Nc3c(C)cccc3Cl)s2)cc(N2CCN(CCO)CC2)n1 [dasatinib]
Outline: as §1

[3] = compound: Cc1ncc(-c2ccnc(Nc3ccc(S(C)(=O)=O)cc3)n2)n1C(C)C
Outline: as §1

[4] = compound: Cn1cc(-c2ccc3c(c2)CCN3C(=O)Cc2cccc(C(F)(F)F)c2)c2c(N)ncnc21
Outline: as §1

[5] = compound: Cn1cc(-c2ccc3nnc(C(F)(F)c4ccc5ncccc5c4)n3n2)cn1
Outline: as §1

tipifarnib = compound: Cn1cncc1[C@@](N)(c1ccc(Cl)cc1)c1ccc2c(c1)c(-c1cccc(Cl)c1)cc(=O)n2C [tipifarnib]
Outline: as §1

mubritinib = compound: FC(F)(F)c1ccc(/C=C/c2nc(COc3ccc(CCCCn4ccnn4)cc3)co2)cc1 [mubritinib]
Outline: as §1

[6] = compound: NC(=O)Nc1cc(-c2cccc(F)c2)sc1C(=O)N[C@H]1CCCNC1
Outline: as §1

[7] = compound: NC(=O)c1cnc(N[C@@H]2CCCC[C@@H]2N)nc1Nc1cccc(-n2nccn2)c1
Outline: as §1

[8] = compound: NC1(c2ccc(-c3nc4ccn5c(=O)[nH]nc5c4cc3-c3ccccc3)cc2)CCC1
Outline: as §1

[9] = compound: NCC(=O)Nc1ccc(-n2nc(C(F)(F)F)cc2-c2ccc3c(ccc4ccccc43)c2)cc1
Outline: as §1

entinostat = compound: Nc1ccccc1NC(=O)c1ccc(CNC(=O)OCc2cccnc2)cc1 [entinostat]
Outline: as §1

vorinostat = compound: O=C(CCCCCCC(=O)Nc1ccccc1)NO [vorinostat]
Outline: as §1

citarinostat = compound: O=C(CCCCCCNC(=O)c1cnc(N(c2ccccc2)c2ccccc2Cl)nc1)NO [citarinostat]
Outline: as §1

silmitasertib = compound: O=C(O)c1ccc2c(c1)nc(Nc1cccc(Cl)c1)c1ccncc12 [silmitasertib]
Outline: as §1

[10] = compound: O=C1NC(=O)C(c2cnc3ccccn23)=C1c1cn2c3c(cc(F)cc13)CN(C(=O)N1CCCCC1)CC2
Outline: as §1

[11] = compound: c1cc(OCCN2CCCCC2)cc(-c2n[nH]c3ccc(-c4nnc[nH]4)cc23)c1
Outline: as §1

Measured: log2 fold change

GNG5 (UniProt P63218)
UniProt P63218, sequence (P63218 whole entry, looked up): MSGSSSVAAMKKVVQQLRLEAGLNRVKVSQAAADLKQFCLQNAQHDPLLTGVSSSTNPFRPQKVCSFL
inactive: bafetinib 0.013 | [1] -0.048 | nilotinib 0.12 | [2] 0.023 | dasatinib 0.06 | [3] -0.051 | [4] 0.027 | [5] 0.169 | tipifarnib 0.027 | mubritinib 0.039 | [6] -0.029 | [7] 0.071 | [8] 0.056 | [9] 0.086 | entinostat 0.082 | vorinostat -0.127 | citarinostat -0.021 | silmitasertib 0.017 | [10] -0.156 | [11] -0.057

GALC (UniProt P54803)
UniProt P54803, sequence (P54803 whole entry, looked up): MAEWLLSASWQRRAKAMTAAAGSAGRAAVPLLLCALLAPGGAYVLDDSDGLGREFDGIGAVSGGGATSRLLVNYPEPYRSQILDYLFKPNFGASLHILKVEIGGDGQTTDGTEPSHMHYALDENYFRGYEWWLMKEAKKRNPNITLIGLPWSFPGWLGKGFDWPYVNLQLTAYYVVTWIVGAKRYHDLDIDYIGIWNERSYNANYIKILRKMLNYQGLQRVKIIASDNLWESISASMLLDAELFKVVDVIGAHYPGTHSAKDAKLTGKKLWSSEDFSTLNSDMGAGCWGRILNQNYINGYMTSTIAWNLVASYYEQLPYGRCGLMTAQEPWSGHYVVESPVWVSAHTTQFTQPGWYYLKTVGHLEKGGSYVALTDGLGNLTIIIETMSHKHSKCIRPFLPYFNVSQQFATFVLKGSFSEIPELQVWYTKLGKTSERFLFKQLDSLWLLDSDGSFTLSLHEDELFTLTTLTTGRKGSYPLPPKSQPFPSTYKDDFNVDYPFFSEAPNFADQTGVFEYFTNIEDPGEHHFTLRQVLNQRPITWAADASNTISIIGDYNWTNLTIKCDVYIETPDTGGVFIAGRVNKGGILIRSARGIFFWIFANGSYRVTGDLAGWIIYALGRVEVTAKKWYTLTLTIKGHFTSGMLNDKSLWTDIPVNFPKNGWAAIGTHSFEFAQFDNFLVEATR
active: bafetinib -0.507
inactive: [1] 0.084 | nilotinib 0.008 | [2] 0.045 | dasatinib 0.096 | [3] 0.01 | [4] 0.004 | [5] 0.065 | tipifarnib 0.126 | mubritinib -0.005 | [6] 0.015 | [7] 0.016 | [8] -0.165 | [9] 0.001 | entinostat -0.012 | vorinostat -0.138 | citarinostat 0.017 | silmitasertib 0.042 | [10] 0 | [11] 0.096

GNAI3 (UniProt P08754)
UniProt P08754, sequence (P08754 whole entry, looked up): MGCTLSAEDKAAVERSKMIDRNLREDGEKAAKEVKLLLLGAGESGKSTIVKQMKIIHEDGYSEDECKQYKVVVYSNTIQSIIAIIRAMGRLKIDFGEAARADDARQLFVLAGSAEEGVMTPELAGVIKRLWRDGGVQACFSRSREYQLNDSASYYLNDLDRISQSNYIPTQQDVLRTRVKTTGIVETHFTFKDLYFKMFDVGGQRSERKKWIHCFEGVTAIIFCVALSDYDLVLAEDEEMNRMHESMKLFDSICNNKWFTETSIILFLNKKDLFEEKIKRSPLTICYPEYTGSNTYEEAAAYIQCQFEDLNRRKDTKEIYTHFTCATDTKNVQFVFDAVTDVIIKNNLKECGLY
inactive: bafetinib 0.066 | [1] 0.033 | nilotinib 0.185 | [2] 0.008 | dasatinib 0.086 | [3] -0.004 | [4] -0.017 | [5] 0.018 | tipifarnib -0.008 | mubritinib -0.032 | [6] -0.016 | [7] 0.022 | [8] -0.046 | [9] 0.003 | entinostat -0.04 | vorinostat -0.016 | citarinostat -0.018 | silmitasertib 0.052 | [10] -0.027 | [11] -0.076

GLB1 (UniProt P16278)
UniProt P16278, sequence (P16278 whole entry, looked up): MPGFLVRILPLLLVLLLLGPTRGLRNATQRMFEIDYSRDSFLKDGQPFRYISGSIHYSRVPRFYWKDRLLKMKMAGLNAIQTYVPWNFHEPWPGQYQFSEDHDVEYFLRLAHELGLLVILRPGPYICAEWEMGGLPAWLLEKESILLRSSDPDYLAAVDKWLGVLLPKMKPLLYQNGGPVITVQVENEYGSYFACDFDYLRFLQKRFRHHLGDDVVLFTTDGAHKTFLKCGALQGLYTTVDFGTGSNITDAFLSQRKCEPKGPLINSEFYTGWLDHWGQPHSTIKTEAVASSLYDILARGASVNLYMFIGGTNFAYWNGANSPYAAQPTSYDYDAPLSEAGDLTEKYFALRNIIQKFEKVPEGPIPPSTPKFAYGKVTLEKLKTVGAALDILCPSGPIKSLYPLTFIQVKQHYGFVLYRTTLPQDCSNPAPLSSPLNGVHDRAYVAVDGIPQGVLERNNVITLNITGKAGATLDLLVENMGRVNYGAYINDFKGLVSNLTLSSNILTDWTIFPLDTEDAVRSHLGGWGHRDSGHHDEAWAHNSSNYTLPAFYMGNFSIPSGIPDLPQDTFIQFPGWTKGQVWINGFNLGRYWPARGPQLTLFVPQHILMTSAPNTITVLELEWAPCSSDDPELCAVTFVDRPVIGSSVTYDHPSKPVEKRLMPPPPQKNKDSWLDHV
inactive: [1] -0.009 | nilotinib 0.013 | [2] 0.017 | dasatinib 0.061 | [3] 0.004 | [4] -0.006 | [5] 0.016 | tipifarnib 0.039 | mubritinib -0.009 | [6] 0.02 | [7] 0.002 | [8] -0.097 | [9] -0.043 | entinostat 0.01 | vorinostat -0.065 | citarinostat 0.005 | silmitasertib 0.021 | [10] -0.003 | [11] -0.044
active: bafetinib -0.418

HDHD2 (UniProt Q9H0R4)
UniProt Q9H0R4, sequence (Q9H0R4 whole entry, looked up): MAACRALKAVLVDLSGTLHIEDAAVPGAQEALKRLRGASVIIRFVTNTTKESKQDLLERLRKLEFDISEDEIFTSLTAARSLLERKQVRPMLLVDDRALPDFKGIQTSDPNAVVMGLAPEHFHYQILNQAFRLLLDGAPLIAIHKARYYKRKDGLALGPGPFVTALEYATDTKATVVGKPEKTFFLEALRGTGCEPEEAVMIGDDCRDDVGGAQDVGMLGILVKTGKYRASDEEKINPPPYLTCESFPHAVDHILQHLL
inactive: bafetinib 0.068 | [1] 0.018 | nilotinib 0.024 | [2] -0.04 | dasatinib 0.042 | [3] 0.006 | [4] 0.019 | [5] 0.028 | tipifarnib -0.011 | mubritinib 0.045 | [6] 0.091 | [7] -0.016 | [8] -0.023 | [9] 0.048 | entinostat -0.01 | vorinostat -0.018 | citarinostat 0.033 | silmitasertib -0.007 | [10] 0.131 | [11] -0.012

HLTF (UniProt Q14527)
inactive: bafetinib -0.003 | [1] 0.017 | nilotinib 0.099 | [2] -0.193 | dasatinib -0.035 | [3] 0.015 | [4] -0.035 | [5] -0.01 | tipifarnib 0.007 | mubritinib 0.051 | [6] -0.025 | [7] 0.037 | [8] -0.067 | [9] -0.043 | entinostat 0.069 | vorinostat -0.012 | citarinostat 0.008 | silmitasertib -0.095 | [10] -0.073 | [11] -0.101

H2AZ1 (UniProt P0C0S5)
UniProt P0C0S5, sequence (P0C0S5 whole entry, looked up): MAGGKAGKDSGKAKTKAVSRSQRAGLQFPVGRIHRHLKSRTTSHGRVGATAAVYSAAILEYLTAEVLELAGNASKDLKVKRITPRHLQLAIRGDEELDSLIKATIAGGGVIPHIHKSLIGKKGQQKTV
inactive: bafetinib 0.173 | [1] -0.204 | nilotinib -0.138 | [2] -0.029 | dasatinib -0.092 | [3] -0.006 | [4] -0.369 | [5] -0.133 | tipifarnib 0.013 | mubritinib -0.083 | [6] 0.067 | [7] 0.258 | [8] 0.444 | [9] -0.038 | entinostat 0.135 | vorinostat 0.19 | citarinostat -0.058 | silmitasertib 0 | [10] 0.086 | [11] -0.032

HNRNPF (UniProt P52597)
UniProt P52597, sequence (P52597 whole entry, looked up): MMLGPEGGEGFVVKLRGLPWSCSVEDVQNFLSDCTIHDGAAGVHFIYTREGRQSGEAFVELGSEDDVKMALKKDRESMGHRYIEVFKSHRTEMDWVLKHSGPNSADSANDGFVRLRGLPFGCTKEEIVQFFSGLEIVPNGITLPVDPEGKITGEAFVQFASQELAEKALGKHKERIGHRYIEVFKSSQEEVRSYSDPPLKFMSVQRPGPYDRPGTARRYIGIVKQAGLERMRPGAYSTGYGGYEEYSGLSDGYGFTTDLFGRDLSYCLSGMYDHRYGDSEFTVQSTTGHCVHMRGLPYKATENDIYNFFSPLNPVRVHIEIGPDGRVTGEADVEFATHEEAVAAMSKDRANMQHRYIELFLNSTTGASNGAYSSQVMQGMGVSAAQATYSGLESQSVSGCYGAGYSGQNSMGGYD
inactive: bafetinib -0.013 | [1] 0.056 | nilotinib -0.106 | [2] -0.178 | dasatinib -0.15 | [3] -0.066 | [4] 0.024 | [5] -0.057 | tipifarnib -0.051 | mubritinib -0.022 | [6] -0.015 | [7] 0.014 | [8] -0.11 | [9] -0.027 | entinostat 0.137 | vorinostat 0.154 | citarinostat 0.07 | silmitasertib 0.074 | [10] -0.104 | [11] -0.048

GOLPH3 (UniProt Q9H4A6)
UniProt Q9H4A6, sequence (Q9H4A6 whole entry, looked up): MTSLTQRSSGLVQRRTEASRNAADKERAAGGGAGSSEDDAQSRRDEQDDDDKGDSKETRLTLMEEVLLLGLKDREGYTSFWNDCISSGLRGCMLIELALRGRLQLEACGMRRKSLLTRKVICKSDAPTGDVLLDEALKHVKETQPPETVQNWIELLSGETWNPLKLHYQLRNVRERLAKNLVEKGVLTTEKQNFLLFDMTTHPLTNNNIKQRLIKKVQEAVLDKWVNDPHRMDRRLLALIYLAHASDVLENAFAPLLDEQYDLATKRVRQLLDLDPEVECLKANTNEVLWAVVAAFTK
inactive: bafetinib 0.074 | [1] 0.032 | nilotinib -0.021 | [2] -0.015 | dasatinib -0.123 | [3] -0.013 | [4] 0.02 | [5] -0.013 | tipifarnib -0.028 | mubritinib 0.07 | [6] 0.041 | [7] -0.082 | [8] 0.009 | [9] 0 | entinostat 0.022 | vorinostat 0.014 | citarinostat 0.071 | silmitasertib -0.013 | [10] 0 | [11] -0.043

H1FX (UniProt Q92522)
UniProt Q92522, sequence (Q92522 whole entry, looked up): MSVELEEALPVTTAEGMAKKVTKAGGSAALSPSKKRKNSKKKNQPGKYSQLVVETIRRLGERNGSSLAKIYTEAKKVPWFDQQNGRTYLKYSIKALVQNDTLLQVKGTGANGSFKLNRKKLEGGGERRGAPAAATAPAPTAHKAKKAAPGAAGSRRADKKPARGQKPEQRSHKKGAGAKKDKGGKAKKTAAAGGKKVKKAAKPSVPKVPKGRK
inactive: bafetinib 0.248 | [1] 0.048 | nilotinib 0.035 | [2] 0.079 | dasatinib 0.043 | [3] 0.039 | [4] -0.189 | [5] -0.113 | tipifarnib 0.126 | mubritinib -0.138 | [6] 0.248 | [7] 0.165 | [8] 0.153 | [9] 0.118 | entinostat -0.072 | vorinostat 0 | citarinostat -0.122 | silmitasertib 0.078 | [10] 0.227 | [11] -0.12

IFI30 (UniProt P13284)
active: bafetinib -0.41
inactive: [1] 0.007 | nilotinib 0.068 | [2] 0.015 | dasatinib 0.016 | [3] -0.049 | [4] 0.097 | [5] 0.002 | tipifarnib 0.04 | mubritinib 0.044 | [6] 0.035 | [7] 0.127 | [8] -0.048 | [9] 0.083 | entinostat -0.052 | vorinostat 0.03 | citarinostat 0.059 | silmitasertib -0.052 | [10] 0.128 | [11] -0.028

GMEB1 (UniProt Q9Y692)
UniProt Q9Y692, sequence (Q9Y692 whole entry, looked up): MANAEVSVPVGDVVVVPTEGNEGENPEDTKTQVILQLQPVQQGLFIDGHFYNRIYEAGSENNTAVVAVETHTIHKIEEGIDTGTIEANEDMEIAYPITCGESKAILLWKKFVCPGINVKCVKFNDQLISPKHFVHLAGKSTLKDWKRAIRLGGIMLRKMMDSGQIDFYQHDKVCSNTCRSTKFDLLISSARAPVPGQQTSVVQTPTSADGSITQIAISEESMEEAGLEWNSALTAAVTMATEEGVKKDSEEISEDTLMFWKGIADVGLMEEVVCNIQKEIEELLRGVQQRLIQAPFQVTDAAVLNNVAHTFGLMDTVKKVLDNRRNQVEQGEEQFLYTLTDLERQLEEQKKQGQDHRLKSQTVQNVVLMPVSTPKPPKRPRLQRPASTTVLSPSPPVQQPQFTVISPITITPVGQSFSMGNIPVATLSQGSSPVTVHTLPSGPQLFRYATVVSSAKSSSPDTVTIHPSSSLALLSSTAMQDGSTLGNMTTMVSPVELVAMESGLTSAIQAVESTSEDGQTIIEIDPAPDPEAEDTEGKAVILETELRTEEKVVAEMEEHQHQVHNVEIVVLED
inactive: bafetinib -0.12 | [1] -0.048 | nilotinib -0.04 | [2] -0.036 | dasatinib -0.06 | [3] 0.001 | [4] 0.019 | [5] 0.044 | tipifarnib -0.204 | mubritinib -0.03 | [6] 0.066 | [7] -0.072 | [8] -0.047 | [9] 0.027 | entinostat 0.073 | vorinostat 0.001 | citarinostat 0.057 | silmitasertib 0.112 | [10] -0.053 | [11] -0.004

HADHA (UniProt P40939)
UniProt P40939, sequence (P40939 whole entry, looked up): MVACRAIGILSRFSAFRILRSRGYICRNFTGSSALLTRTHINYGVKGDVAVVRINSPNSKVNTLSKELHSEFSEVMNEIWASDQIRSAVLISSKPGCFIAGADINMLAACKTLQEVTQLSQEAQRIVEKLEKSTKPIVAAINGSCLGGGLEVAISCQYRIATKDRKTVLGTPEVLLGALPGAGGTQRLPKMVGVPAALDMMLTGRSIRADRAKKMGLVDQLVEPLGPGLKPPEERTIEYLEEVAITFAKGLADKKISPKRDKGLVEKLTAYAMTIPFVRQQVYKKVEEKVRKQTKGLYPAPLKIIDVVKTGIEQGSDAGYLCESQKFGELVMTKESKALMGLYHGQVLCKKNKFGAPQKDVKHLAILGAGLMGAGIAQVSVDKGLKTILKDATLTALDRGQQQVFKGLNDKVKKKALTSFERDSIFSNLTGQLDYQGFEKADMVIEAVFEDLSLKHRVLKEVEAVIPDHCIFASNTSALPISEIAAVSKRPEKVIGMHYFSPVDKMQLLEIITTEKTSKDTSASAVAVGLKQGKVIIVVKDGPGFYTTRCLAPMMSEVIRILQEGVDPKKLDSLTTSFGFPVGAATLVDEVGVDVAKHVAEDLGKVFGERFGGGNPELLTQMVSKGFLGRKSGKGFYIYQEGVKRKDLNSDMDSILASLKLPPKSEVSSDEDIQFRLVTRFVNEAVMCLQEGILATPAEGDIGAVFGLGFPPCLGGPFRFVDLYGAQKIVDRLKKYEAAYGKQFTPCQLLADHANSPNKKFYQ
active: mubritinib 0.685 | [10] 1.01
inactive: bafetinib 0.293 | [1] 0.097 | nilotinib 0.049 | [2] -0.078 | dasatinib -0.05 | [3] 0.036 | [4] 0.203 | [5] 0.069 | tipifarnib -0.304 | [6] -0.035 | [7] 0.033 | [8] 0.131 | [9] 0.125 | entinostat 0.045 | vorinostat -0.059 | citarinostat 0.018 | silmitasertib -0.1 | [11] -0.007

HSPA8 (UniProt E9PK54)
inactive: bafetinib 0.096 | [1] -0.069 | nilotinib -0.105 | [2] -0.011 | dasatinib 0.011 | [3] 0.072 | [5] 0.062 | tipifarnib 0.227 | mubritinib 0.024 | [6] 0.015 | [7] 0.023 | [8] -0.071 | [9] -0.136 | entinostat 0.061 | vorinostat -0.064 | citarinostat 0.068 | silmitasertib 0.028 | [10] 0.093 | [11] -0.027
active: [4] -0.409

HPCAL1 (UniProt P37235)
inactive: bafetinib -0.09 | [1] 0.027 | nilotinib -0.076 | [2] 0.033 | dasatinib -0.031 | [3] -0.028 | [4] -0.011 | [5] 0.053 | tipifarnib -0.032 | mubritinib 0.016 | [6] 0.033 | [7] -0.014 | [8] -0.152 | [9] -0.032 | entinostat 0.006 | vorinostat -0.018 | citarinostat 0.032 | silmitasertib 0.028 | [10] -0.03 | [11] -0.032
